Data taken from the supplement of paper PMC12636033.
± gives the standard deviation of the averaged measurements. In all, about 33,000 sequences were measured (“E-score (rank enrichment, -0.5 to 0.5)”: median about -0.0043, highest 2% from about 0.24 on). Many of the other results were omitted from the sample, so the highest values are more common in it than they were.

system: 2Sp-muMax20 (muMax20 with two 2,6-bis(methyl)pyridine Cys staples); assay: PBM 8-mer E-score (E-score (rank enrichment, -0.5 to 0.5)); higher = stronger preferential binding
Experimental: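 Protein binding microarray (universal PBM chip covering all 10-mers in fixed probe flanks) with chemically synthesized human Max(13-93) bHLH-LZ analogs (not full-length Max) bearing noncanonical residues (hArg, Tha, Aib, Nle at 65) and aromatic Cys staples. Read-out per 8-mer (and its reverse complement): E-score (rank-based enrichment, -0.5 to 0.5) and Z-score of median probe intensity.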

Sequence	PBM 8-mer E-score
GGATTCTA	0.0681 ± 0.064
AGCGTTAA	0.0977 ± 0.058
AGTATATC	-0.0248 ± 0.067
GAATAGAC	0.104 ± 0.096
TATTAACA	0.218 ± 0.011
AAAAAGGC	0.00635 ± 0.045
CACGGACA	-0.212 ± 0.011
TCTATAAA	0.213 ± 0.036
ATGCTTTA	0.138 ± 0.081
ACAAGAGA	-0.031 ± 0.039
ATTACTAG	-0.00656 ± 0.053
CACATATG	0.112 ± 0.013
ATAACTTG	0.241 ± 0.012
CCTGCCCG	-0.0476 ± 0.0022
CCGTGCTC	-0.119 ± 0.14
GCAGATAC	0.04 ± 0.079
GTAGGGGA	0.29 ± 0.033
ACAAACGC	-0.0614 ± 0.035
CTCACCAC	0.0921 ± 0.082
ATACTAAC	0.245 ± 0.041
CTATGGAG	0.0519 ± 0.034
ATTCCACC	0.0112 ± 0.074

Sequence	PBM 8-mer E-score
CCTAAATA	0.125 ± 0.0015
CCAGAGCC	0.0426 ± 0.067
ATAACTTA	0.14 ± 0.043
AATCGATT	0.0682 ± 0.041
GTCCTTTA	-0.0713 ± 0.029
GCACAACA	0.245 ± 0.044
ACGTTAAG	0.137 ± 0.027
ACCCCTGG	-0.144 ± 0.039
TAGCATGA	0.237 ± 0.075
GACGTGAA	-0.25 ± 0.025
AATATTAA	0.33 ± 0.029
CATTCCTA	0.0858 ± 0.042
ATGTGTTG	0.254 ± 0.023
CTTAAGTC	-0.0675 ± 0.033
ATGTAATG	0.134 ± 0.074
CTGTATAA	0.19 ± 0.035
CGCTGGAG	-0.172 ± 0.023
ACACCGAA	-0.0827 ± 0.029
AATGTATA	0.269 ± 0.048
AACTATAC	0.114 ± 0.06
AGTGCAAA	-0.0314 ± 0.044
ATCAAGAC	-0.00991 ± 0.011

Sequence	PBM 8-mer E-score
CCAACTCA	-0.0281 ± 0.11
CCACACAC	0.0649 ± 0.082
GTGATGCA	0.186 ± 0.078
ACACGTGT	0.421 ± 0.015
ACATGTAT	0.277 ± 0.0074
ACCCCTCC	0.246 ± 0.0062
GACACTCA	-0.155 ± 0.12
CATATTTA	0.228 ± 0.01
GTGCGTAA	0.0529 ± 0.0043
ATATGAGC	0.148 ± 0.011
TGACATAA	0.128 ± 0.05
ATCACGGA	-0.0223 ± 0.047
AATACAGA	0.00182 ± 0.094
CAGGGGGA	0.00992 ± 0.059
AACCCATG	0.139 ± 0.032
CTAAATAC	0.249 ± 0.037
CGTAATTA	0.133 ± 0.0041
CTACAGTA	0.136 ± 0.017
AGATATAT	0.252 ± 0.043
GCCCCAAC	0.267 ± 0.013
CAACCTCG	-0.194 ± 0.05
ACATGTAG	0.241 ± 0.051

Sequence	PBM 8-mer E-score
AACCACGC	0.0757 ± 0.035
AGATTGGA	0.0807 ± 0.089
CTATGGGC	-0.0549 ± 0.074
AACCTACT	-0.0133 ± 0.062
AAGCACTA	0.0985 ± 0.0016
AGATACCG	-0.166 ± 0.039
CCCCGCCG	0.131 ± 0.011
CTATGACA	0.106 ± 0.0052
AACGCGGC	-0.0876 ± 0.028
GTTGAAGA	0.0675 ± 0.033
ACAGGCCC	-0.0606 ± 0.0054
TGCCGTAA	-0.113 ± 0.098
AGACTGTC	-0.179 ± 0.036
CAGGAACC	-0.307 ± 0.049
ATGATGTA	0.131 ± 0.049
CGTTACGC	-0.173 ± 0.044
ATTTCAAA	0.0933 ± 0.0025
TTGTACAA	0.331 ± 0.11
AAGCATGG	0.221 ± 0.0031
ACAAGGGG	0.0199 ± 0.047
